Experimental data taken from article PMC4336329 (PLoS ONE, 2015).
Out of some 310,000 compounds screened, about 14,000 (4.5%) showed an effect of 50% or more. The effect is printed as a negative number. This excerpt belongs to a sample that is enriched for strong results.

target: human ether-à-go-go-related gene (hERG) potassium channel (human, UniProt Q12809); test: primary screen, population patch clamp on CHO cells stably expressing hERG; higher = less effect of the substance
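Note: peak tail current of the secondary pulse compared with the same well before compound.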

Chain of human ether-à-go-go-related gene (hERG) potassium channel (Q12809 whole entry, looked up): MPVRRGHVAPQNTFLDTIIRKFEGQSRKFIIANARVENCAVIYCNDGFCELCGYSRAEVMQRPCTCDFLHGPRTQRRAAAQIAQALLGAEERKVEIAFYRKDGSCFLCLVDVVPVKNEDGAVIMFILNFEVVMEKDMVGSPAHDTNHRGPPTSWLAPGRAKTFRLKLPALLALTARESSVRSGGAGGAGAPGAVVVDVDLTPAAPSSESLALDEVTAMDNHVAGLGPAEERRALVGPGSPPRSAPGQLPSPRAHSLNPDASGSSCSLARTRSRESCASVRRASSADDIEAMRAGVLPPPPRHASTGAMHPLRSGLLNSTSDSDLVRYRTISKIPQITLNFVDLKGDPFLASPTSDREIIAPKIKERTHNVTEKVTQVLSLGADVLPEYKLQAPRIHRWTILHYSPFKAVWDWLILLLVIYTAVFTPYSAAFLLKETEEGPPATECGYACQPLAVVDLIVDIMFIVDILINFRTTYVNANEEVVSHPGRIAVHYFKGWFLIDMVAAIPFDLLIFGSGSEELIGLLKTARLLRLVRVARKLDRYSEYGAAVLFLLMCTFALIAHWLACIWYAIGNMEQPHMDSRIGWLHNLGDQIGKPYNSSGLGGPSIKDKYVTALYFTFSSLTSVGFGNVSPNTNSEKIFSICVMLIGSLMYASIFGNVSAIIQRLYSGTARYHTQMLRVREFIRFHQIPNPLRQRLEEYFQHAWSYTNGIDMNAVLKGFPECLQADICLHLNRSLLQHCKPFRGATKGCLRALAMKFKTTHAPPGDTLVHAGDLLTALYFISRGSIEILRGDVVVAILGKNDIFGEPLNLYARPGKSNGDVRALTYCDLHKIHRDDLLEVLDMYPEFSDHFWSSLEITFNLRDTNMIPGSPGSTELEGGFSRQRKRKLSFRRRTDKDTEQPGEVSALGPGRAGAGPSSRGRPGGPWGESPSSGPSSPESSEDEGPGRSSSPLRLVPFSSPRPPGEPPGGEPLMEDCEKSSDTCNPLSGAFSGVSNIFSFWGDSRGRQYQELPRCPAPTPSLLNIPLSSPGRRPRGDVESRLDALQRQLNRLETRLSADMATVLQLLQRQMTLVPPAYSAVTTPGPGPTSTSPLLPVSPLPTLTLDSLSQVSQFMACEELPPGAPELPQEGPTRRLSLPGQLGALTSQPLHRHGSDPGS

Row | Compound | hERG current change (%, negative = inhibition) at 10uM [%]
1 | O=C(CSc1nc2ccsc2c(=O)n1Cc1ccc(C(=O)O)cc1)NCc1ccco1 | 2.08
2 | O=Cc1cc([N+](=O)[O-])ccc1N1CCOCC1 | -19.3
3 | O=C(NNC(=O)C1CCN(Cc2ccccc2)CC1)c1cccc(Cl)c1 | -14
4 | COc1ccccc1N1CCN(c2ncc(C(=O)N3CCN(c4cccc(Cl)c4)CC3)c3ccccc23)CC1 | -10.7
5 | C=CCn1cnc2c(c1=O)c1nc3ccccc3nc1n2/N=C/c1cc(OC)c(OC)c(OC)c1 | -22.1
6 | O=C(COC(=O)Cc1ccccc1)Nc1ccc(SC(F)F)cc1 | 5.27
7 | O=C(COc1ccc2c3c(c(=O)oc2c1)CCC3)NC(Cc1ccc(Cl)cc1)C(=O)O (centres unmarked) | 3.55
8 | Cl.OC(COCC1COc2ccccc2O1)CN1CCc2ccccc2C1 (centres unmarked) | -64.9
9 | CCOc1ccc(NC(=O)COC(=O)c2cc([N+](=O)[O-])ccc2N2CCOCC2)cc1 | -43.8
10 | Cc1ccc(CN(C)C(=O)c2c(C)nn(-c3ccccc3)c2C)cc1 | 8.12
11 | CCN1CCN(c2cc(C)c3cc(NC(=S)NCCCOC)ccc3n2)CC1 | 5.8
12 | COc1ccccc1N1CCN(C2CCN(S(=O)(=O)c3ccc(C)cc3)CC2)CC1 | -36.4
13 | CCOCCCNC(=O)c1cc2c(=O)n3ccccc3nc2s1 | -7.05
14 | Cc1oc(-c2ccc3ccccc3c2)nc1CN(C)C(C)c1ccncn1 (centres unmarked) | -49.8
15 | CSCc1ccc(C(=O)N2CCC(CCC(=O)N(C)Cc3ccccc3)CC2)o1 | -50.7
16 | O=C(COC(=O)C1CCCC1)Nc1ncc(Cl)cc1Cl | 5.91
17 | O=C1C=C(Nc2ccc(Cl)cc2)C(=O)N1c1ccc(Cl)cc1 | 9.57
18 | O=C(NCCCN1CCOCC1)C1Nc2ccc(OC(F)(F)F)cc2C2C=CCC12 (centres unmarked) | -18.9
19 | CCOC(=O)N1CCN(C(=O)c2ccc(NC(=O)c3ccc(C)cc3)cc2)CC1 | -13.3

Row | Compound | hERG current change (%, negative = inhibition) at 10uM [%]
20 | Cc1cc(C)c(NC(=O)CS)c(Cl)c1 | 6.4
21 | COc1cc(CN2CCN(CCCc3ccccc3)C(CCO)C2)cc(OC)c1O (centres unmarked) | -61.5
22 | CCOC(=O)c1c(OCCO)nn(-c2ccccc2)c1N | 14.1
23 | CC(C)N1CCC(N2CCN(Cc3cccc4nonc34)CC2CCO)CC1 (centres unmarked) | 3.08
24 | Cc1cccc(NC(=O)CSc2ccc(-c3ccco3)nn2)c1 | -59.5
25 | COc1ccc(CCNC(=O)C2CCC(=O)N2CCc2ccccc2)cc1OC (centres unmarked) | 12.4
26 | O=C(NCCCc1ccccc1)c1cc([N+](=O)[O-])ccc1Cl | -12.3
27 | O=C(CCN1C(=O)/C(=C/c2ccccc2F)SC1=S)NC1C=CS(=O)(=O)C1 (centres unmarked) | 15.3
28 | CCOC(=O)C1CCN(C(=O)CNC(=O)Cn2c(C)cc3ccccc3c2=O)CC1 | 6.61
29 | Cc1cc(C)c2nc(N3CCC(C(=O)N4CCCC4)CC3)sc2c1 | -67.7
30 | COC(=O)c1c(NC(=O)CN2CCN(Cc3ccc4c(c3)OCO4)CC2)sc(C)c1C.O=C(O)C(=O)O | -28.9
31 | Cc1ccccc1NC(=S)N(Cc1cccnc1)Cc1ccccc1Cl | -11.6
32 | CCc1c(O)nc(SCC(=O)Nc2nc3ccccc3s2)n(-c2ccc(C)cc2)c1=O | -17.8
33 | CC(C)(C)c1ccc(COC(=O)CNC(=O)CNC(=O)Cc2ccccc2)cc1 | -6.93
34 | O=C(CSc1nn(-c2ccc(Cl)cc2)c(=S)s1)N1CCN(C(=O)c2ccco2)CC1 | -70.5
35 | COC(=O)C1=C(c2ccc(F)cc2OCc2ccccc2)C[C@@H]2CC[C@H]1N2C(=O)NC(C)C | -35.3
36 | Cc1ccc(C(=O)NCC(=O)OCC(=O)c2ccc3c(c2)NC(=O)CO3)cc1 | -60.6
37 | Cc1ccccc1OCC(=O)O/N=C(\N)Cc1cccs1 | 5.34
38 | O=C(O)C(=O)O.O=[N+]([O-])c1ccc(Oc2ccc(C(F)(F)F)cn2)cc1 | -53.9

Row | Compound | hERG current change (%, negative = inhibition) at 10uM [%]
39 | NS(=O)(=O)c1ccc(NC(=O)COC(=O)c2ccc3c(c2)OCCO3)cc1 | 24
40 | COc1cc(NC(=O)CC(C)n2ccnc2)cc(OC)c1 (centres unmarked) | 10.7
41 | COc1ccc(C2=NS(=O)(=O)N(C)C(C(=O)NCc3ccc(F)cc3)=C2)cc1OC | -59
42 | COc1ccc(-c2cc(NCCc3ccncc3)n3ncnc3n2)cc1 | -55.8
43 | CC(=O)N(CCS(=O)(=O)c1ccc(Cl)cc1)Cc1cccs1 | -0.348
44 | CS(=O)(=O)N1CCN(c2ccccc2NC(=O)c2ccc3ccccc3c2)CC1 | -8.76
45 | O=C(c1ccc2c(c1)N(Cc1ccc(F)cc1)CCS2)N1CCOCC1 | -23.3
46 | Cc1ccc(S(=O)(=O)N(C)CC(=O)Nc2ccccc2)cc1 | -20
47 | COc1ccc(-c2noc(-c3ccoc3C)n2)cc1 | 39.5
48 | O=C(Cn1c(=O)n(CCC(=O)N2CCCCC2)c(=O)c2sccc21)NCc1ccccc1 | 5.68
49 | CN1CCN(S(=O)(=O)c2ccc(Cl)c3ccccc23)CC1 | -1.62
50 | Cc1ccc2nc(-c3ccc(NC(=O)CCS(=O)(=O)c4ccccc4)cc3)sc2c1 | 2.03
51 | C=CCOC(=O)C1=C(C)NC(C)=C(C(=O)OCC=C)C1c1ccc(C)o1 | -27.4
52 | O=C(CCS(=O)(=O)c1ccccc1)N1CCN(c2ccc(F)cc2)CC1 | -35.9
53 | Cc1cccc(CCNCc2cc3cc(C)cc(C)c3[nH]c2=O)c1 | -30.8
54 | O=[N+]([O-])c1ccccc1S(=O)(=O)Nc1ccc(S(=O)(=O)N2CCOCC2)cc1 | 14.7
55 | CN(CC(O)COc1ccc2ccccc2c1)C1CCCCC1.Cl (centres unmarked) | -45.2
56 | O=C(NCCCn1ccnc1)C(Cc1ccc([N+](=O)[O-])cc1)N1C(=O)c2ccccc2C1=O (centres unmarked) | -62.3
